# The panel holds about 83,000 compounds, 20% with a hit somewhere; the sample as a whole holds those more often.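 The endpoint reported here, percent growth, reads 100 for growth as untreated, 0 for no net growth and -100 for all cells dead.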 Values without a mark were called inactive. The source made the active and inactive calls. Rule for the calls: active = growth percent below 10; inactive = the rest.
# Assays:
# Experiment in all cases: NCI-60 one-dose screen, 48 h (100 = growth as untreated, 0 = no growth, -100 = all killed)
# Settings in all cases: 10 µM unless noted
# DU-145 prostate = tested on: DU-145 prostate
# K-562 leukemia = tested on: K-562 leukemia
# MALME-3M melanoma = tested on: MALME-3M melanoma
# MDA-MB-231 breast = tested on: MDA-MB-231 breast
# RXF 393 renal = tested on: RXF 393 renal
# SF-268 CNS = tested on: SF-268 CNS
# SF-295 CNS = tested on: SF-295 CNS
# SF-539 CNS = tested on: SF-539 CNS
# UACC-257 melanoma = tested on: UACC-257 melanoma
# M14 melanoma = tested on: M14 melanoma
# HCT-15 colon = tested on: HCT-15 colon
# HT29 colon = tested on: HT29 colon
# SNB-75 CNS = tested on: SNB-75 CNS
# SNB-19 CNS = tested on: SNB-19 CNS
# U251 CNS = tested on: U251 CNS
# PC-3 prostate = tested on: PC-3 prostate
# SK-MEL-5 melanoma = tested on: SK-MEL-5 melanoma
# UACC-62 melanoma = tested on: UACC-62 melanoma
# LOX IMVI melanoma = tested on: LOX IMVI melanoma
# SK-MEL-28 melanoma = tested on: SK-MEL-28 melanoma
SMILES,growth (DU-145 prostate),growth (K-562 leukemia),growth (MALME-3M melanoma),growth (MDA-MB-231 breast),growth (RXF 393 renal),growth (SF-268 CNS),growth (SF-295 CNS),growth (SF-539 CNS),growth (UACC-257 melanoma),growth (M14 melanoma),growth (HCT-15 colon),growth (HT29 colon),growth (SNB-75 CNS),growth (SNB-19 CNS),growth (U251 CNS),growth (PC-3 prostate),growth (SK-MEL-5 melanoma),growth (UACC-62 melanoma),growth (LOX IMVI melanoma),growth (SK-MEL-28 melanoma)
C=C1C(=O)O[C@H]2[C@H]1CC/C(COC(=O)C(=O)c1cn(C)c3ccc(OC)cc13)=C\CC[C@@]1(C)O[C@@H]21,-79% (active),2.97% (active),-74.8% (active),-58.4% (active),-94.8% (active),-40.6% (active),10.2%,-66.9% (active),-72.1% (active),-77.3% (active),-53.1% (active),-52.7% (active),-76.7% (active),-13.8% (active),-92.5% (active),-59.2% (active),-100% (active),-84.8% (active),-88.5% (active),-65.3% (active)
CCN1CCN(c2cc(C)nc(NCc3cc(Nc4ccnc5cc(Cl)ccc45)ccc3F)n2)CC1,50.7%,4.69% (active),107%,26.4%,58.5%,58%,31%,55.7%,69.2%,-64.3% (active),15.9%,-5.84% (active),79%,68.3%,59.8%,57.6%,-85.5% (active),86.3%,8.07% (active),93.3%
N/C(=N/N=C/c1ccccc1)N/N=C\c1ccccc1,73.6%,21.8%,67.4%,76.3%,24.8%,76%,66.9%,58%,68.5%,26.8%,44.1%,27.7%,67.1%,74.6%,50.2%,64.3%,34.1%,70.5%,62.1%,71.9%
CNC(=O)c1cc(Oc2cccc3nc(Nc4ccc(F)c(Cl)c4)ccc23)ccn1,93.2%,26%,40.2%,62.7%,75.3%,54.5%,87%,55.9%,40%,51.8%,16.5%,81.4%,87.6%,43.6%,26.7%,30.8%,12.3%,25.3%,27%,65.7%
N#C/C(=C/C=C/c1cccc(Cl)c1)S(=O)c1ccccc1 (stereo not given),-92.6% (active),2.14% (active),-41.5% (active),-57.6% (active),-87.6% (active),-59.2% (active),-28.9% (active),-50.3% (active),-46.8% (active),-52.6% (active),-69.4% (active),-35.9% (active),-28% (active),-53% (active),-89.6% (active),-55.5% (active),-70.5% (active),-74.2% (active),-85.3% (active),-61.1% (active)
O=C(CSc1nnc(-c2ccc(NC(=O)c3cccnc3)cc2)o1)N[C@@H](Cc1ccc(O)cc1)C(=O)O,117%,93.6%,102%,97.7%,109%,107%,108%,102%,99.7%,100%,113%,106%,98.9%,96.7%,103%,101%,100%,92.8%,104%,108%
CN1CCN(C(=O)c2c3c(n4ccccc24)C(=O)c2ncccc2C3=O)CC1,56.8%,54.1%,72.1%,79.5%,60.8%,52.9%,73.5%,58%,97.7%,49%,46%,93.3%,39.9%,50.4%,66.5%,54.8%,65.6%,39.3%,30.3%,103%
C=CCNc1nc(NN2C(=O)c3cccc4cccc(c34)C2=O)nc(-n2cnc3ccccc32)n1,97.9%,9.94% (active),93.5%,68.3%,50.3%,65%,76.5%,50.4%,102%,97.9%,66.7%,88.9%,39.2%,83.7%,63.3%,67.1%,64.9%,77.2%,77.8%,103%
CC(C)(C)n1cc(-c2ccnc(NCCCNS(=O)(=O)c3ccccc3)c2)c(-c2ccccc2)n1,83.7%,21.2%,82.7%,72%,62%,93.1%,63.2%,66.4%,77.9%,67.1%,26.5%,24.7%,65.1%,89.4%,64.3%,35.6%,53.2%,61.8%,50.9%,97%
COc1ccc(CNC(=O)C(O)C(Cc2ccccc2)NC(=O)c2[nH]c3ccccc3c(=O)c2C)cc1OC (stereo not given),113%,102%,111%,103%,111%,102%,99.7%,107%,105%,106%,101%,100%,107%,100%,101%,102%,103%,103%,104%,109%
Cc1ccc(NS(=O)(=O)c2ccc3c(c2)C(=O)CC(c2ccc(C(=O)C(C)C)cc2)N3)cc1C (stereo not given),83.5%,39.7%,51.1%,78.5%,75.3%,68%,37.7%,71.5%,43.1%,73%,57%,91.3%,55.7%,68.2%,68%,46%,-10.4% (active),52.8%,55.6%,77%
CC1CC2Oc3ccc(Cl)cc3C(=O)N2O1 (stereo not given),102%,107%,118%,102%,119%,103%,104%,102%,118%,107%,99.2%,105%,101%,112%,108%,97.1%,102%,108%,98.2%,118%
C=C1C(=O)O[C@H]2[C@H]1CC/C(CNC(=O)/C=C/c1ccc(Cl)cc1Cl)=C\CC[C@@]1(C)O[C@@H]21,-80.7% (active),-31.2% (active),-89.8% (active),-42.1% (active),-84.6% (active),-69.7% (active),39.2%,-72.4% (active),-51.7% (active),-57.5% (active),-64% (active),-58.4% (active),21.3%,37.4%,8.28% (active),-26.4% (active),3.01% (active),-65.2% (active),-97.2% (active),-68.2% (active)
C=C(C)[C@@H]1CC[C@]2(C)[C@H](CC=C3[C@@H]4CC(C)(C)CC[C@]4(C(N)=O)CC[C@]32C)[C@@]1(C)CCC#N,42.1%,15.9%,10.4%,38.6%,2.74% (active),45.6%,38.5%,35.7%,17.5%,44.7%,14.8%,39.3%,29.3%,47.7%,30.6%,-0.165% (active),-2.59% (active),15.7%,36.9%,45.8%
COc1c(CCC[P+](c2ccccc2)(c2ccccc2)c2ccccc2)cc2c(c1OC)OCO2,23.5%,12.3%,9.97% (active),-8.84% (active),29%,15.4%,20.8%,20.2%,-3.96% (active),12.2%,92.3%,38.2%,-3.69% (active),9.64% (active),7.32% (active),-0.165% (active),-68.6% (active),-3.8% (active),15.9%,25.1%

# From PubChem BioAssay (NCI)
